NCOA2 inhibitor: inhibition of GAL4-SRC2 driven luciferase reporter, primary screen, SRC2 inhibitor project, cell-based, luminescence | 0.17% of 370,000 active | AID 651957, 2012 | HEK293 GAL4-SRC2 luciferase reporter | Nuclear receptor coactivator 2 (Homo sapiens), Q15596 | inhibition, % at 9 µM;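 active means inhibition above the mean inhibition of all tested compounds plus 3 SD, set per campaign, cut at about 52% in these data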;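 further: 0% = DMSO treated cells and 100% = cells given Gossypol at 36 µM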
SRC1 inh: SRC1 coactivator transcriptional activity inhibitors, primary screen, cell-based, luminescence. 0.12% of 360,000 active. Nuclear receptor coactivator 1 (Homo sapiens), Q15788. HEK293 GAL4-SRC1 luciferase reporter. AID 588354, 2011. inhibition, % at 3.6 µM;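 active means inhibition above the campaign mean plus 3 SD, with each screening campaign given its own cutoff, cut at about 60% in these data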;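 further: 0% = DMSO treated cells and 100% = gossypol at 36 µM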
NCOA3 inh: SRC3 coactivator transcriptional activity inhibitors, primary screen, cell-based, luminescence | 0.17% of 360,000 active | HEK293 GAL4-SRC3 luciferase reporter | inhibition, % at 3.6 µM | AID 588352, 2011;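 active means inhibition above a per-campaign cutoff, the mean of all compounds plus 3 SD, cut at about 60% in these data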;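 further: 0% = DMSO-treated cells and 100% = gossypol-treated cells at 36 µM; higher means less SRC3-driven luciferase light from the GAL4 reporter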
NR2F2 inh: NR2F2 transcriptional activity inhibitors, primary screen, cell-based, luciferase reporter, HEK293T, luminescence | 0.7% of 370,000 active | inhibition, % at 8.6 µM | HEK293T NGFI-A luciferase reporter;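 active means inhibition above a per-plate cutoff, mean inhibition of test wells between control levels plus 3 SD, cut at about 38% in these data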;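 further: cells cotransfected with COUP-TFII expression vector driving the NGFI-A reporter; 0% = median of COUP-TF2 test wells and 100% = reporter-only cells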
NR5A2 inv ag: LRH-1 (NR5A2) inverse agonists, primary screen, cell-based, luminescence, HEK293T, StAR-luciferase reporter. 0.13% of 360,000 active. inhibition, % at 3.6 µM. LRH-1 transfected, 24 h;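 active means inhibition above the mean inhibition of all tested compounds plus 3 SD, cut at about 73% in these data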;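 further: 0% = DMSO wells and 100% = reporter-only cells lacking LRH-1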
VP16 Luc counter: Gal4-VP16 luciferase reporter inhibitors, counter-screen for COUP-TFII antagonist project, cell-based, luminescence, HEK293; inhibition, % at 8.5 µM; shares compounds with NR2F2 inh; 25% of 2,500 active; in the data active means inhibition above about 13%
NR2F2 inh conf: NR2F2 transcriptional activity inhibitors, confirmation, cell-based, luciferase reporter, HEK293, triplicate | HEK293 NGFI-A luciferase reporter, luminescence | shares compounds with NR2F2 inh | 45% of 2,500 active | AID 687008, 2013 | inhibition, % at 8.5 µM;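 active means mean inhibition over three repeats above a set limit taken from the earlier primary screen, cut at about 38% in these data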;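 further: 100% = cells given the luciferase reporter alone without the COUP-TF2 vector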
Numbers without * were called inactive; nt = not tested or not shown. Hits are enriched below; roughly 0.84% of the tested compounds scored in any of these assays.

SMILES	NCOA2 inhibitor	SRC1 inh	NCOA3 inh	NR2F2 inh	NR5A2 inv ag	VP16 Luc counter	NR2F2 inh conf
CCCOc1ccc(/C=N/Nc2ccccc2[N+](=O)[O-])c(O)c1	-16.6	35.6	46.8	44.1*	-2.8	-47.9	46.5*
O=C(Nc1ccncc1)c1cccc(S(=O)(=O)N2CCN(c3ccc(F)cc3)CC2)c1	23.2	21.9	16.8	47.3*	24.7	7.2	30.9
CC(=O)NC1C(=O)N(Cc2ccccc2)c2ccc(Br)cc21 (centres undefined)	10.0	-17.1	24.5	37.8*	10.0	1.4	12.7
COc1ccccc1N1CCN(C(=O)CSc2nnc3n2C(C)(C)Cc2ccccc2-3)CC1	28.5	9.4	38.6	63.2*	25.8	4.2	44.6*
CCCCOCCCNC(=O)C[C@H]1C[C@@]2(C(=O)OC)C(=C[C@H](COCc3ccccc3)O[C@@H]2C)N(Cc2ccco2)C1=O	-9.0	nt	nt	6.7	nt	nt	nt
CC(C(=O)Nc1cccnc1)c1ccc([N+](=O)[O-])cc1 (centres undefined)	-5.3	-9.4	5.1	-5.1	22.4	nt	nt
CCc1ccc(NC(=O)c2nc(S(=O)(=O)Cc3ccccc3)ncc2Cl)cc1	30.9	-88.2	-35.5	-4.5	13.0	nt	nt
CCOC(=O)N1CCN(C(=O)C[C@H]2C[C@@]3(C(=O)OC)C(=C[C@H](COCc4ccccc4)O[C@@H]3C)N(CCC3=CCCCC3)C2=O)CC1	-0.9	nt	nt	19.7	nt	nt	nt
CC(C)(C)OC(=O)NCc1ccccc1/C=C/S(=O)(=O)NC1CCCC1	-11.7	nt	nt	5.5	nt	nt	nt
Cc1oc(-c2ccc3c(c2)OCCO3)cc1C(=O)O	74.5*	18.1	28.8	52.0*	14.3	-123.7	10.3
Cc1ccc(CNC(=O)c2ccc(N3CCCC3=O)cc2)cc1	-7.2	3.3	3.1	-5.5	-11.8	nt	nt
CNC(=O)c1ccc(NC(=O)C2CCN(c3ncnc4sc(C)c(C)c34)CC2)cc1	19.9	40.7	35.8	43.9*	19.4	-1.4	12.6
C[C@H]1[C@@H](N)CC[C@@]23CCCN2C(=O)CCC[C@@H]13	nt	nt	nt	10.2	nt	nt	nt
CC1CCCN(c2ncnc3c2cnn3-c2ccc(Cl)cc2)C1 (centres undefined)	83.5*	87.2*	88.3*	100.3*	92.5*	89.7*	105.1*
O=C(Nc1c(-c2ccc(C(F)(F)F)cc2)nc2ncccn12)c1ccc(F)cc1	-26.9	nt	nt	14.7	nt	nt	nt
Cc1ccc(-c2csc(NC(=O)COc3ccc(N(C)S(=O)(=O)c4ccc(C)cc4)cc3)n2)cc1	5.3	0.2	21.9	7.5	16.0	nt	nt
COc1ccc(CC(=O)Nc2cc(S(=O)(=O)N3CCCCC3)ccc2C)cc1OC	22.5	5.4	24.1	60.4*	36.4	-0.2	47.6*
O=C(NO)c1ccc(OC(F)F)cc1	17.2	18.2	9.3	45.3*	4.6	-11.0	35.7
Cc1cc(C(=O)CN2C(=O)c3ccccc3S2(=O)=O)c(C)n1C(C)C	57.6*	46.7	39.9	62.6*	38.5	49.0*	63.3*
COc1ccc(-c2csc3ncnc(Nc4ccc(O)cc4)c23)cc1	9.9	-3.6	13.1	-20.3	-6.9	nt	nt
CCOC(=O)[C@]12CCCC=C1N(CCCOC)C(=O)[C@@H]2CC(=O)N1CCN(C(=O)c2ccco2)CC1	-44.9	nt	nt	-4.5	nt	nt	nt

Source: PubChem BioAssay
